Laboratory results from the supplement of paper PMC12067093, “Discovery and optimisation of a covalent ligand for TRIM25 and its application to targeted protein ubiquitination” (Chemical Science, 2025).
About 21,000 targets were measured; listed, in parts, are those with the largest changes and a random draw of the rest.

compound: CC1Cc2ccccc2N1C(=O)C1CCCN(C1)C(=O)CCl (mixture of isomers) [TRIM25 ligand 11 (diastereomer mixture)]; assay: probe-labelled cysteine peptide fold change vs DMSO (competition) (log2 fold change); higher = less target engagement (more negative = stronger competition); conditions: 10 µM; THP-1; incubation time: 4 h
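Further: competitive chemoproteomic profiling in live THP-1 cells with an iodoacetamide desthiobiotin (IA-DTB) probe, comparing probe-labelled peptide intensities in compound-treated cells against DMSO-treated controls.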

Chain of UniProt O15160 (O15160 whole entry, looked up): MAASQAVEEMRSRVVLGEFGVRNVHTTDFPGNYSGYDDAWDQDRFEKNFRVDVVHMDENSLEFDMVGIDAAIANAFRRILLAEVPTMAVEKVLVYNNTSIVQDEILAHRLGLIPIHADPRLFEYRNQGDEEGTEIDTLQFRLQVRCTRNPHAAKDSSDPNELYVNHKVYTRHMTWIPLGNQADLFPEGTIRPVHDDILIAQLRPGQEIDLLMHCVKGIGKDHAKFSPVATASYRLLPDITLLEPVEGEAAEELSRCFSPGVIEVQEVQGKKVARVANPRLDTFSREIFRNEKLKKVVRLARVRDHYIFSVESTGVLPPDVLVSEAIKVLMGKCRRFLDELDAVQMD
Chain of UniProt Q9BZL4 (Q9BZL4 whole entry, looked up): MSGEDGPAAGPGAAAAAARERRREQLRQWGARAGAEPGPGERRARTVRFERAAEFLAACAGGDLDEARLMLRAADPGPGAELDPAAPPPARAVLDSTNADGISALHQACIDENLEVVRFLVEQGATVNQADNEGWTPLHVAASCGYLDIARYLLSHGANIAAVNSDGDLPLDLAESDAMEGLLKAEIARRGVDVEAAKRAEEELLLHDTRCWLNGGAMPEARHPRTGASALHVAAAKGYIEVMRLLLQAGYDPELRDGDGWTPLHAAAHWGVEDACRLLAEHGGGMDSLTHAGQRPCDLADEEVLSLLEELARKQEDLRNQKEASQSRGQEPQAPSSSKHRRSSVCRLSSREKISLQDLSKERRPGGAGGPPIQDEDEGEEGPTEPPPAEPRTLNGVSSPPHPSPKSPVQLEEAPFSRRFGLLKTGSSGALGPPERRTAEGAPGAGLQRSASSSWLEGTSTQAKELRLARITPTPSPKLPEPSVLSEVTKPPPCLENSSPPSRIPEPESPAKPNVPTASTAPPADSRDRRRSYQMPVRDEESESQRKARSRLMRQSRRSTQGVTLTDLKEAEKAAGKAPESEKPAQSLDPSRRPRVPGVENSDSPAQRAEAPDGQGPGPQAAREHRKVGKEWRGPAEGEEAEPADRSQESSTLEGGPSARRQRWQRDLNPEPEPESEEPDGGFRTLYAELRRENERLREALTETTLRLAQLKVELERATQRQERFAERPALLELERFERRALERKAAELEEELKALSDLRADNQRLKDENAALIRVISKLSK
Chain of UniProt P12955 (P12955 whole entry, looked up): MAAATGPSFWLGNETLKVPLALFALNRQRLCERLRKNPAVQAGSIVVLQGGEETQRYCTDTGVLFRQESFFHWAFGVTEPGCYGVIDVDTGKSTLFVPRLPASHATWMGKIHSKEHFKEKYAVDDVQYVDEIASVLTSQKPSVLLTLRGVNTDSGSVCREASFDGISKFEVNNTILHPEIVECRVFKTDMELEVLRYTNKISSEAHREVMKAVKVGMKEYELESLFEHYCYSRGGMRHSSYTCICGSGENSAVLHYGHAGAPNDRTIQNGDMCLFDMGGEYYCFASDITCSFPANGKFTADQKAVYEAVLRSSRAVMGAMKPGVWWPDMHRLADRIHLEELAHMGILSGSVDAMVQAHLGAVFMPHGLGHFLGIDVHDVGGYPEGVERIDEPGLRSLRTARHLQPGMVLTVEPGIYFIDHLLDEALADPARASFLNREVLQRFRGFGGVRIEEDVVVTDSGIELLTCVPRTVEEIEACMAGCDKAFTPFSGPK
Chain of UniProt Q99570 (Q99570 whole entry, looked up): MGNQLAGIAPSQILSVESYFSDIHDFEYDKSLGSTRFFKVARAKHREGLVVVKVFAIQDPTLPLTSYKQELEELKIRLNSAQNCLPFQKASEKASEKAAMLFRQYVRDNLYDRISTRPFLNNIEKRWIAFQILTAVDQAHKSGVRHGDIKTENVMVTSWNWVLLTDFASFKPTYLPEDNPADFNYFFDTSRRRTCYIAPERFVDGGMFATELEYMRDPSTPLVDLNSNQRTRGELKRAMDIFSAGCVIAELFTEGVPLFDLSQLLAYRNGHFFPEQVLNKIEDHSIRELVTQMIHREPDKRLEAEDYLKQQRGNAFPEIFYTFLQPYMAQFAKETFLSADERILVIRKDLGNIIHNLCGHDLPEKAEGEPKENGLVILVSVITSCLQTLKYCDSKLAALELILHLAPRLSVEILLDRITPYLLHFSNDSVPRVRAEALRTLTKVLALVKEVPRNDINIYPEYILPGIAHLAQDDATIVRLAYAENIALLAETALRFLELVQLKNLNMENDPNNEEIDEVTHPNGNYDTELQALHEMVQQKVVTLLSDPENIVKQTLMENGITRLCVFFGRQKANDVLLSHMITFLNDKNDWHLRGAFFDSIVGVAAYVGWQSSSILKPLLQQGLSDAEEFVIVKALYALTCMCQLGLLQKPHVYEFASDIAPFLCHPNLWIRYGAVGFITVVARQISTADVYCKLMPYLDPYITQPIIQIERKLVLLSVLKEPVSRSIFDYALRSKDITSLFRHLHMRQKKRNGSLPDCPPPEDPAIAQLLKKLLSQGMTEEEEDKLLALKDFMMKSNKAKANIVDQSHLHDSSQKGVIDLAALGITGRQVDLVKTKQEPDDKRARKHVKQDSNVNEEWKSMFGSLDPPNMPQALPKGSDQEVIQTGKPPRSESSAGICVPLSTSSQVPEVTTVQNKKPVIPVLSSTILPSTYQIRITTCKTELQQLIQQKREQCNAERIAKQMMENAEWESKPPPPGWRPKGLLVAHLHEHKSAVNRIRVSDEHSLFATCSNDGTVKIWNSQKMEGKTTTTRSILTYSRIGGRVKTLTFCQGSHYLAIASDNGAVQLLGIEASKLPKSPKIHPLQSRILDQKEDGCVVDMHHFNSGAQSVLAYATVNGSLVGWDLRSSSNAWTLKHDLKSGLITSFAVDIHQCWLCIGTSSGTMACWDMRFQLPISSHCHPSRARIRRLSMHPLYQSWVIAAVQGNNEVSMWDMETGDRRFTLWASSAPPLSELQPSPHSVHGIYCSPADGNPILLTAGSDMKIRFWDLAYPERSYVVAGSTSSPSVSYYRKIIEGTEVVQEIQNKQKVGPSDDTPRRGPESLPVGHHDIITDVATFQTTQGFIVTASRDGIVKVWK
Chain of UniProt Q9UIL8 (Q9UIL8 whole entry): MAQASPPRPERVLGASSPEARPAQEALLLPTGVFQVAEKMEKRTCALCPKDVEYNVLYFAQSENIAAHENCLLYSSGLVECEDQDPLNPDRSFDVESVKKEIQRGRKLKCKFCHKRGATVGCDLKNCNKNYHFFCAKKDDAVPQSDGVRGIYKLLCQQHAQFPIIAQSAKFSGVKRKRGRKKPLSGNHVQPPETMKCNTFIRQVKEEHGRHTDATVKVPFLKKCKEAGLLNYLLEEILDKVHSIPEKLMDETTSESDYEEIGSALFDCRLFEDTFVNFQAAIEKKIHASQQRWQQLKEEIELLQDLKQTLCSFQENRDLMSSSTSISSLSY

Target	probe-labelled cysteine peptide fold change
PIK3R4_Q99570_955_EQCNAER (UniProt Q99570)	-0.0631
PPP1R12C_Q9BZL4_297_LLAEHGGGMDSLTHAGQRPCDLADEEVLSLLEELAR (UniProt Q9BZL4)	0.136
PEPD_P12955_158_GVNTDSGSVCR (UniProt P12955)	0.0721
POLR1C_O15160_214_PVHDDILIAQLRPGQEIDLLMHCVK (UniProt O15160)	-0.00122
PHF11_Q9UIL8_135_NYHFFCAK (UniProt Q9UIL8)	-0.0148
PECAM1_P16284_109_CTVIVNNK (UniProt P16284)	0.126

same assay, conditions: 50 µM; THP-1; incubation time: 4 h

Target	probe-labelled cysteine peptide fold change
PIK3R4_Q99570_955_EQCNAER (UniProt Q99570)	-0.105
PPP1R12C_Q9BZL4_297_LLAEHGGGMDSLTHAGQRPCDLADEEVLSLLEELAR (UniProt Q9BZL4)	-0.278
PEPD_P12955_158_GVNTDSGSVCR (UniProt P12955)	-0.0568
POLR1C_O15160_214_PVHDDILIAQLRPGQEIDLLMHCVK (UniProt O15160)	-0.0368
PHF11_Q9UIL8_135_NYHFFCAK (UniProt Q9UIL8)	0.156
PECAM1_P16284_109_CTVIVNNK (UniProt P16284)	0.476
